Measurements reported in article PMC7862700, “An all-to-all approach to the identification of sequence-specific readers for epigenetic DNA modifications on cytosine”.

What was measured:
Assay in all cases: DAPPL (digital affinity profiling via proximity ligation, sequencing); 10 mM Tris-HCl pH 7.5, 50 mM NaCl, 1 mM DTT, 4% glycerol, room temperature, 30 min; GST-TFs on glutathione beads, 16-mer random dsDNA library, 0.1% formaldehyde crosslink after washing; high values mean tight binding
FEV = target: T1, FEV (Homo sapiens, UniProt Q99581 1-238); conditions: protein: recombinant; tags: N-terminal GST; dsDNA, one strand shown
T1 sequence: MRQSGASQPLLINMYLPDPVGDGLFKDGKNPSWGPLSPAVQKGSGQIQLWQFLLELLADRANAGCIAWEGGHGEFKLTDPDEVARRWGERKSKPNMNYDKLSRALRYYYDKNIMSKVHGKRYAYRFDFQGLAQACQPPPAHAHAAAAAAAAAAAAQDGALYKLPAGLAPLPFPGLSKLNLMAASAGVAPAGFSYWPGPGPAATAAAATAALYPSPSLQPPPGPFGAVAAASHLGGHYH
How it was run: (§1)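 After expression in yeast as GST fusions, human transcription factors were bound to glutathione beads, DNA-barcoded and mixed with a tag-only sample. The pools were incubated with 200 nmole of a 16-mer random double-stranded DNA library in Tris/NaCl/DTT/glycerol buffer (30 min, room temperature), washed and crosslinked with 0.1% formaldehyde. Proximity ligation with BsaI/T4 ligase ran for 1 h at 37 °C, before PCR amplification and sequencing on an Illumina NextSeq500. Binding signal is a hexamer's read frequency for a factor divided by its frequency for the tag-only sample.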

ETV5 = ETV5 (Homo sapiens, UniProt P41161 1-510); conditions: protein: recombinant; tags: N-terminal GST; dsDNA, one strand shown
Sequence of ETV5 (P41161 whole entry): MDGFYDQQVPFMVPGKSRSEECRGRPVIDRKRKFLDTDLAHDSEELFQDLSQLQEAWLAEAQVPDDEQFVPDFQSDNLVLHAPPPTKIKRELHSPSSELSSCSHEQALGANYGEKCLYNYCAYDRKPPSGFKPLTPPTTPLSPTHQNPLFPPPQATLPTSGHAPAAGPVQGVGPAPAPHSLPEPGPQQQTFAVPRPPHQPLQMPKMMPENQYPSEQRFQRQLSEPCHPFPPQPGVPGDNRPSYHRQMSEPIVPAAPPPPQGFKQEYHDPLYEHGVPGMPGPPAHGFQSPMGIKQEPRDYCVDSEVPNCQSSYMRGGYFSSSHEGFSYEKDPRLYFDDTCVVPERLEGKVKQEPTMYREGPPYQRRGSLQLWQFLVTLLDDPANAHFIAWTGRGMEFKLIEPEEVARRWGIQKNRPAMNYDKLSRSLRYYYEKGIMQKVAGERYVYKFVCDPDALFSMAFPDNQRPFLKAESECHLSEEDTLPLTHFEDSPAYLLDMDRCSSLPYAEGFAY
How it was run: as §1

HSF1 = HSF1 (Homo sapiens, UniProt Q00613 1-529); conditions: protein: recombinant; tags: N-terminal GST; chain copies: 3; dsDNA, one strand shown
Sequence of HSF1 (Q00613 whole entry): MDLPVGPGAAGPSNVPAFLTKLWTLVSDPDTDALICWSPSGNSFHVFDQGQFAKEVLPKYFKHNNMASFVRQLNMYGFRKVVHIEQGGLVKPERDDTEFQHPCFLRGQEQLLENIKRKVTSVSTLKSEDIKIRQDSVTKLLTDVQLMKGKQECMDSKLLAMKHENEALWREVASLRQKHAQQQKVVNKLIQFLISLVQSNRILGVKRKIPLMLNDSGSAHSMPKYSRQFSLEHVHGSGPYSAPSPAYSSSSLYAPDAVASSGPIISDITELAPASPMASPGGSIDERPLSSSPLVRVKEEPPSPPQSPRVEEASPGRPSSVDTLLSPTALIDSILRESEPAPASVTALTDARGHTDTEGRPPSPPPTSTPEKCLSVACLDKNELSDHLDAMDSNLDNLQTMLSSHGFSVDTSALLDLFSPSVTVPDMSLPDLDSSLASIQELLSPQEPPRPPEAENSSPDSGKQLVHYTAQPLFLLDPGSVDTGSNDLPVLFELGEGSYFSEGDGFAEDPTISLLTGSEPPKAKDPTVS
How it was run: as §1

SPIC = target: T2, SPIC (Homo sapiens, UniProt Q8N5J4 1-248); conditions: protein: recombinant; tags: N-terminal GST; dsDNA, one strand shown
T2 sequence: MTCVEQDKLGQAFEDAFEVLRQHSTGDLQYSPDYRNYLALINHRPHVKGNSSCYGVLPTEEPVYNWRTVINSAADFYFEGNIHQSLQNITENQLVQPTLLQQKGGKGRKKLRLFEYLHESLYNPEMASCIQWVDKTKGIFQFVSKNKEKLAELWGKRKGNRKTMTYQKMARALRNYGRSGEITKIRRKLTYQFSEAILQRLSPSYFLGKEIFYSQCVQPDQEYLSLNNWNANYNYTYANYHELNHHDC
How it was run: as §1

ELF4 = ELF4 (Homo sapiens, UniProt Q99607 1-663); conditions: protein: recombinant; tags: N-terminal GST; dsDNA, one strand shown
Sequence of ELF4 (Q99607 whole entry): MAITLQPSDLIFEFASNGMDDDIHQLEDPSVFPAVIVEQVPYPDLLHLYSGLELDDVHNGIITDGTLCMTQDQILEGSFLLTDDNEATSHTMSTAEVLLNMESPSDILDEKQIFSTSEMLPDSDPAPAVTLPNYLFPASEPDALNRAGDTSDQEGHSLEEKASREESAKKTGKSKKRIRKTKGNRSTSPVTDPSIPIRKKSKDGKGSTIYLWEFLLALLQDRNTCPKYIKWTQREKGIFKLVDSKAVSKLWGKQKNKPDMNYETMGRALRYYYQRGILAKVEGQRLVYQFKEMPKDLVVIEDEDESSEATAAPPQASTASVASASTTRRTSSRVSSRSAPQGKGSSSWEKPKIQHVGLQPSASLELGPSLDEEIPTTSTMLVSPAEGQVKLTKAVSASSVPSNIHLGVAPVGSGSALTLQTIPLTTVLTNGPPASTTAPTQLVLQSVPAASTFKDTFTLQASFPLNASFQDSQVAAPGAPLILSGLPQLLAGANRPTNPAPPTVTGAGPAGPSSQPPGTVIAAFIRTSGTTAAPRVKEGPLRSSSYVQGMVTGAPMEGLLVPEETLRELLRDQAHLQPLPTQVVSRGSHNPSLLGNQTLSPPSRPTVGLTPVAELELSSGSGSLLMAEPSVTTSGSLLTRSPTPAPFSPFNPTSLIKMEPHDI
How it was run: as §1

ELK4 = target: T3, ELK4 (Homo sapiens, UniProt P28324-2 1-405); conditions: protein: recombinant; tags: N-terminal GST; dsDNA, one strand shown
T3 sequence: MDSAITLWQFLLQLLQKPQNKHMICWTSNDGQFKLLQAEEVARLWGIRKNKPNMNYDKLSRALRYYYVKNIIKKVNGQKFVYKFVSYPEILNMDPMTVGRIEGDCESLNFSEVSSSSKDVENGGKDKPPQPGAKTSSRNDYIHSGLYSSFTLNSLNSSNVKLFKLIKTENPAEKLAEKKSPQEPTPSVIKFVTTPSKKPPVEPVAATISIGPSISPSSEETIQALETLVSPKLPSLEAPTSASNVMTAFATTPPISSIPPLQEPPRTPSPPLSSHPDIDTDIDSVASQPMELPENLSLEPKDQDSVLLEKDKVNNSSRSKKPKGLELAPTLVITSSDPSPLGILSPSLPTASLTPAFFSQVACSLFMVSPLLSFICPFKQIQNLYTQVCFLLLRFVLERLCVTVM
How it was run: as §1

ETV2 = target: T4, ETV2 (Homo sapiens, UniProt O00321 1-342); conditions: protein: recombinant; tags: N-terminal GST; dsDNA, one strand shown
T4 sequence: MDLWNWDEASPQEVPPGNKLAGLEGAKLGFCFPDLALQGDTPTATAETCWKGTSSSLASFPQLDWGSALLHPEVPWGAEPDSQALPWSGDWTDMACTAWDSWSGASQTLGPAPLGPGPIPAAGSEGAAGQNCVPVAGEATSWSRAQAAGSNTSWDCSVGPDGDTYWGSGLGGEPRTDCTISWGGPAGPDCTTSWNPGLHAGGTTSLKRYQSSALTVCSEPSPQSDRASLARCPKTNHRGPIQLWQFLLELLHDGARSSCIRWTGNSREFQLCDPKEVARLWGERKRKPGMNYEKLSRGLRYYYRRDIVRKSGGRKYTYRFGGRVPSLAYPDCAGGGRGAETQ
How it was run: as §1

ELF3 = target: T5, ELF3 (Homo sapiens, UniProt P78545 1-371); conditions: protein: recombinant; tags: N-terminal GST; dsDNA, one strand shown
T5 sequence: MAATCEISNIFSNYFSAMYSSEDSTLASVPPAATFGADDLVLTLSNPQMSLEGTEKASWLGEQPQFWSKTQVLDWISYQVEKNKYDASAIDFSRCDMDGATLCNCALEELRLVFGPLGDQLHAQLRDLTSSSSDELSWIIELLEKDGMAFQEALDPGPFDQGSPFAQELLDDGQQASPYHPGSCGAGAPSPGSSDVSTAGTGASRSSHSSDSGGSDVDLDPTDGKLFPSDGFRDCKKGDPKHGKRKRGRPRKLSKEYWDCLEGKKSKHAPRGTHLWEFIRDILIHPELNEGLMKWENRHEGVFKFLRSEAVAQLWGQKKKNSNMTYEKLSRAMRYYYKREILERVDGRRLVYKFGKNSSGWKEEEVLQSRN
How it was run: as §1

CRX = CRX (Homo sapiens, UniProt O43186 1-299); conditions: protein: recombinant; tags: N-terminal GST; dsDNA, one strand shown
Sequence of CRX (O43186 whole entry): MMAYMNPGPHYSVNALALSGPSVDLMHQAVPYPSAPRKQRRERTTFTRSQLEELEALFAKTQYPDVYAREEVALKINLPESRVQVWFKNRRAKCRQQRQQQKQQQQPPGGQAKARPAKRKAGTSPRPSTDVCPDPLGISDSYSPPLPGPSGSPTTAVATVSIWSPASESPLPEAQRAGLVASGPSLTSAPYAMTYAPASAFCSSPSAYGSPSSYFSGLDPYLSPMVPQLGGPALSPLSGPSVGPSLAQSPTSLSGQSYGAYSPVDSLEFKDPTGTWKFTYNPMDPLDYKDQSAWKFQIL
How it was run: as §1

ETV1 = ETV1 (Homo sapiens, UniProt P50549 1-477); conditions: protein: recombinant; tags: N-terminal GST; dsDNA, one strand shown
Sequence of ETV1 (P50549 whole entry): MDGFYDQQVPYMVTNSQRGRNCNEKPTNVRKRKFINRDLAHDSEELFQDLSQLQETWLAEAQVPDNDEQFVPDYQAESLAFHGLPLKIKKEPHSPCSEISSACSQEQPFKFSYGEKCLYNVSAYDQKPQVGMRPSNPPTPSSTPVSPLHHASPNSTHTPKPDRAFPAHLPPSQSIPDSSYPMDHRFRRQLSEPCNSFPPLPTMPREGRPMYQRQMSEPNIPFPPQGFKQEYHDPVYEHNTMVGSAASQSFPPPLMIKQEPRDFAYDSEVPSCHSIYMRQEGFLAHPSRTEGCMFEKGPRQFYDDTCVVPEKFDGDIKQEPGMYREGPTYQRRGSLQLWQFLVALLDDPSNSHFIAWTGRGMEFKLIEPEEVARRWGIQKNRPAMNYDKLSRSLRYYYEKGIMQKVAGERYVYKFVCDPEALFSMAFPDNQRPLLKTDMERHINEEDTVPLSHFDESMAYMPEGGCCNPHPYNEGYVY
How it was run: as §1

ERF = target: T6, ERF (Homo sapiens, UniProt P50548 1-548); conditions: protein: recombinant; tags: N-terminal GST; dsDNA, one strand shown
T6 sequence: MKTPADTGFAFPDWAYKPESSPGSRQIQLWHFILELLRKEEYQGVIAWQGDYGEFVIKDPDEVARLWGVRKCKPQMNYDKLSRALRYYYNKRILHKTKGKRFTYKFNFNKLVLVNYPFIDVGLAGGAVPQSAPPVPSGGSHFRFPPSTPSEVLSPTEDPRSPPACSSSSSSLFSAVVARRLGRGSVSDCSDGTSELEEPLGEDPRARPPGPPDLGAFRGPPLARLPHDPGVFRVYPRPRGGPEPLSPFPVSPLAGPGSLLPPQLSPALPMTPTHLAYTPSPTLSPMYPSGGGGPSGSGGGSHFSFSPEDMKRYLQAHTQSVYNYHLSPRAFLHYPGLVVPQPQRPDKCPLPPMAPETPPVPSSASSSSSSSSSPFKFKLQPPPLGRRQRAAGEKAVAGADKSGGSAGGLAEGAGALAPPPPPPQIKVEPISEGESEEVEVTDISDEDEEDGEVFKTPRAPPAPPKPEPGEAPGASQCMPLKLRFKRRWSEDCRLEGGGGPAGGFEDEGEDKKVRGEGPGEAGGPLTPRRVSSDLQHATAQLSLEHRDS
How it was run: as §1

ETV3L = target: T7, ETV3L (Homo sapiens, UniProt Q6ZN32 1-361); conditions: protein: recombinant; tags: N-terminal GST; dsDNA, one strand shown
T7 sequence: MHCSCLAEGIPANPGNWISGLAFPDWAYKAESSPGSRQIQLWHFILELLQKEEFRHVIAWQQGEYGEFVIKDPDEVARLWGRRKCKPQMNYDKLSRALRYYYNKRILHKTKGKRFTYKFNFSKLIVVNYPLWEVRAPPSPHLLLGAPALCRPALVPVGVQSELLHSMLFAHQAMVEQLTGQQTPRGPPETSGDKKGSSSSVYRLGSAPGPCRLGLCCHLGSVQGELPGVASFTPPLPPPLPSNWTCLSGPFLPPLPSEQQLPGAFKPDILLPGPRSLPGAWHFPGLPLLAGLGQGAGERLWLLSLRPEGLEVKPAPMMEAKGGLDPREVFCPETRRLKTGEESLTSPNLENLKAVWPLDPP
How it was run: as §1

ETS2 = target: T8, ETS2 (Homo sapiens, UniProt P15036 1-469); conditions: protein: recombinant; tags: N-terminal GST; dsDNA, one strand shown
T8 sequence: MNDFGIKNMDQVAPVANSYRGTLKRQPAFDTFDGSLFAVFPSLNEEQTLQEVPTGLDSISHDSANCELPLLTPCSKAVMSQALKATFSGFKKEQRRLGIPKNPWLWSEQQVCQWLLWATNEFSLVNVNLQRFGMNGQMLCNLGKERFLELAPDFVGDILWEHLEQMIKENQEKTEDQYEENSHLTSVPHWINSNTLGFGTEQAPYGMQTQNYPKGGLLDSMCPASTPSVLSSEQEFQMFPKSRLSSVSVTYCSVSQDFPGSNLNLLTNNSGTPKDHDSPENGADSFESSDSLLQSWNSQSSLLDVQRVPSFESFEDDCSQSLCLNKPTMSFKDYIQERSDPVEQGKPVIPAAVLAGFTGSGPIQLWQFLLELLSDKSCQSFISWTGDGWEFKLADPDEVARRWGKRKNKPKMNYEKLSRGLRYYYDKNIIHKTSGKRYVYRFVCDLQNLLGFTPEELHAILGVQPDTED
How it was run: as §1

SPDEF = target: T9, SPDEF (Homo sapiens, UniProt O95238 1-335); conditions: protein: recombinant; tags: N-terminal GST; dsDNA, one strand shown
T9 sequence: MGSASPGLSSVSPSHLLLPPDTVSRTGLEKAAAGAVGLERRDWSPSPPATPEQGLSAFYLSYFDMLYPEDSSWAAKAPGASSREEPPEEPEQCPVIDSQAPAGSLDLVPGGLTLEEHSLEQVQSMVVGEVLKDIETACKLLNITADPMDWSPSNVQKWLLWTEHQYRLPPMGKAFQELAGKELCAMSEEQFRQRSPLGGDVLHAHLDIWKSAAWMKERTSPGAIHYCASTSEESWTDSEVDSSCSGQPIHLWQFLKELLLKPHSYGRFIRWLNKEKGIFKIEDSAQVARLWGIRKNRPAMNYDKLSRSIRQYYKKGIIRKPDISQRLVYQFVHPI
How it was run: as §1

ETV7 = target: T10, ETV7 (Homo sapiens, UniProt Q9Y603 1-341); conditions: protein: recombinant; tags: N-terminal GST; dsDNA, one strand shown
T10 sequence: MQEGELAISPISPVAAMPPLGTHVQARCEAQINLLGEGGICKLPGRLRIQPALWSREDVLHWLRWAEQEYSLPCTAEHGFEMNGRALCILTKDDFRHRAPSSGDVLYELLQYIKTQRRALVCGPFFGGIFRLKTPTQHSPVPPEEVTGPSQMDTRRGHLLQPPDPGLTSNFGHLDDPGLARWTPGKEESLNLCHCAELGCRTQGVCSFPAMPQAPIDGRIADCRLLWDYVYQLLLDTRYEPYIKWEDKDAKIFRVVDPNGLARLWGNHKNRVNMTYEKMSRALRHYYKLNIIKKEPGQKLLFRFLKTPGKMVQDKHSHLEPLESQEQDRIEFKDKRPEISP
How it was run: as §1

ELF5 = target: T11, ELF5 (Homo sapiens, UniProt Q9UKW6-2 1-255); conditions: protein: recombinant; tags: N-terminal GST; dsDNA, one strand shown
T11 sequence: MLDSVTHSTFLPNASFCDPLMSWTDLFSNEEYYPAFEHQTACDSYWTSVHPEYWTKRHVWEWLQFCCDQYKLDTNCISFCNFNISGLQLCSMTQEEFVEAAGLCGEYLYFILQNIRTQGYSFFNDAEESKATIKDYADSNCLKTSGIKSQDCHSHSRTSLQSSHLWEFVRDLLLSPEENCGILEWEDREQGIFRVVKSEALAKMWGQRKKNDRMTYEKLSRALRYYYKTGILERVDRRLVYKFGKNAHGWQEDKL
How it was run: as §1

ETV3 = target: T12, ETV3 (Homo sapiens, UniProt P41162-2 1-143); conditions: protein: recombinant; tags: N-terminal GST; dsDNA, one strand shown
T12 sequence: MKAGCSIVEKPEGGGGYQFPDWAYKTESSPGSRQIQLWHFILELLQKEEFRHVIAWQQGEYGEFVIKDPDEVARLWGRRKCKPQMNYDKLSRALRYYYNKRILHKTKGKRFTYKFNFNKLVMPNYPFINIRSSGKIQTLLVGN
How it was run: as §1

ETV6 = ETV6 (Homo sapiens, UniProt P41212 1-452); conditions: protein: recombinant; tags: N-terminal GST; dsDNA, one strand shown
Sequence of ETV6 (P41212 whole entry): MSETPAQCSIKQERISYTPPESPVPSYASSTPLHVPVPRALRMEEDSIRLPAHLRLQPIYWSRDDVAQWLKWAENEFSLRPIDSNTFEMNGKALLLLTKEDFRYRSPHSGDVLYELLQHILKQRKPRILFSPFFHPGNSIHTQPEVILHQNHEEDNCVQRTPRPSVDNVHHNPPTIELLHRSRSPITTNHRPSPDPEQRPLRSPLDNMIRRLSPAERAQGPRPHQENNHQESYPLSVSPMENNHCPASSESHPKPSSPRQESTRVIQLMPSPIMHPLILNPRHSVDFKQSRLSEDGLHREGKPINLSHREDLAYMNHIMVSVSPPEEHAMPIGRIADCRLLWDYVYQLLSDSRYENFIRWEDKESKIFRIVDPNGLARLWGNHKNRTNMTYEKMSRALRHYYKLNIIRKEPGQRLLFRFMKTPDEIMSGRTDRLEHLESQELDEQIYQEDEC
How it was run: as §1

TTTTGG
binding signal (FEV): 1.38 fold enrichment (6-mer frequency, TF over GST control)
binding signal (ETV5): 1.55 fold enrichment (6-mer frequency, TF over GST control)
binding signal (HSF1): 1.44 fold enrichment (6-mer frequency, TF over GST control)
binding signal (SPIC): 1.38 fold enrichment (6-mer frequency, TF over GST control)
binding signal (ELF4): 1.41 fold enrichment (6-mer frequency, TF over GST control)
binding signal (ELK4): 1.45 fold enrichment (6-mer frequency, TF over GST control)
binding signal (ETV2): 1.6 fold enrichment (6-mer frequency, TF over GST control)
binding signal (ELF3): 1.44 fold enrichment (6-mer frequency, TF over GST control)
binding signal (CRX): 1.6 fold enrichment (6-mer frequency, TF over GST control)
binding signal (ETV1): 1.55 fold enrichment (6-mer frequency, TF over GST control)
binding signal (ERF): 1.47 fold enrichment (6-mer frequency, TF over GST control)
binding signal (ETV3L): 1.48 fold enrichment (6-mer frequency, TF over GST control)
binding signal (ETS2): 1.55 fold enrichment (6-mer frequency, TF over GST control)
binding signal (SPDEF): 1.36 fold enrichment (6-mer frequency, TF over GST control)
binding signal (ETV7): 1.43 fold enrichment (6-mer frequency, TF over GST control)
binding signal (ELF5): 1.34 fold enrichment (6-mer frequency, TF over GST control)
binding signal (ETV3): 1.36 fold enrichment (6-mer frequency, TF over GST control)
binding signal (ETV6): 1.42 fold enrichment (6-mer frequency, TF over GST control)
